# “And” between values parts separate entries of the source, which are not always exact repeats. Equal entries are not always repeated. The source made the active and inactive calls.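 How the source made its calls: active means compounds killing one labelled cell type while sparing the other, by normalised counts and ratio limits, not self-fluorescent; inactive means the rest.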
# Assay: differential killing of epithelial or mesenchymal cells, primary screen, imaging, PC-3E GFP, TEM4-18 mCherry, co-culture (AID 1345086);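 further: cells exposed to compound for 72 h before imaging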;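 on red/green cell ratio (normalised): normalised mesenchymal count divided by normalised epithelial count so high means epithelial killing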
# Conditions: imaging cell counts, at 1 µM; for red/green cell ratio (normalised): actives lie on both sides, counts scaled to control wells, 1 = unselective
# [1] = measured here: epithelial PC-3E GFP cell survival
# [2] = measured here: mesenchymal TEM4-18 mCherry cell survival
SMILES,red/green cell ratio (normalised),normalised cell number [1],normalised cell number [2]
CC(=O)OCC(=O)[C@@]1(O)CCC2C3C[C@H](C)C4=CC(=O)C=CC4(C)C3[C@@H](O)CC21C (stereo partly specified),1.09 (inactive),1.16,1.27
CO[C@@H]1CC(=O)c2cccc3c2C12Oc1ccc(O)c4c1[C@](O3)(O2)C1O[C@@H]1[C@@H]4O (stereo partly specified),0.98 (inactive),1,0.98
C=C1[C@@H](C)C2[C@H](Cc3c[nH]c4ccccc34)NC(=O)[C@]23C(=O)/C=C/C(=O)[C@H](O)/C(C)=C/[C@@H](C)C/C=C/[C@H]3[C@@H]1O (stereo partly specified),0.87 (inactive),1.25,1.09
CCOC(=O)O[C@]1(C(=O)COC(=O)CC)CCC2C3CCC4=CC(=O)C=C[C@]4(C)C3[C@@H](O)C[C@@]21C (stereo partly specified),0.87 (inactive),1.29,1.13
CC(CC(=O)N1C(=O)OC[C@H]1c1ccccc1)N1CCOC1=S (stereo partly specified),0.87 (inactive),1.09,0.95
C=CC(C)(C)c1cc(O)ccc1OC1OC(CO)C(O)C(O)C1O (stereo unspecified),1.01 (inactive),0.93,0.94
CC(C)(C)Oc1c(F)c(F)nc(F)c1Cl,0.97 (inactive),0.78,0.76
O=C(NCC1O[C@@H](OC2C(NC(=O)c3ccccc3)C[C@@H](NC(=O)c3ccccc3)[C@H](OC3OC(COS(=O)(=O)O)[C@@H](OS(=O)(=O)O)[C@H](NC(=O)c4ccccc4)[C@H]3OS(=O)(=O)O)[C@H]2OS(=O)(=O)O)[C@H](OS(=O)(=O)O)[C@@H](OS(=O)(=O)O)C1OS(=O)(=O)O)c1ccccc1 (stereo partly specified),1.21 (inactive),0.96,1.16
[N-]=[N+]=N[C@H]1[C@H](Sc2ccccc2)OC(CO)C(O)[C@@H]1O (stereo partly specified),0.98 (inactive),1.08,1.06
CCC(C)[C@H]1O[C@]2(C=C[C@@H]1C)C[C@@H]1C[C@@H](C/C=C(\C)[C@@H](OC3C[C@H](OC)C(O[C@H]4C[C@H](OC)[C@@H](O)[C@H](C)O4)[C@H](C)O3)[C@@H](C)/C=C/C=C3\COC4[C@H](OC)C(C)=C[C@@H](C(=O)O1)[C@]34O)O2 (stereo partly specified),0.83 (inactive),1.13,0.93
C[C@@H]1C[C@H](O)/C=C/[C@H](O)[C@@H](O)CC(=O)O1,0.87 (inactive),1.16,1.02
O=C(NCc1ccccc1)C1O[C@H](NCc2ccccc2)[C@@H](O)[C@@H](O)C1O (stereo partly specified),1.04 (inactive),1.09,1.13
C=C1OC(=O)[C@]2([C@H](C)C=C[C@H](O)[C@@H]2O)[C@@H]1O,0.98 (inactive),1,0.99
C[C@H]1C[C@H](O)[C@H]2[C@@H](C=C[C@@](C)(O)[C@]2(C)C(=O)CCO)C1,0.95 (inactive),0.32,0.3
Cc1cccc(CN2CCN(C(c3ccccc3)c3ccc(Cl)c(C)c3)CC2)c1 (stereo unspecified),0.79 (inactive),1.23,0.97
O=C1C=CC2(Oc3cccc4cccc(c34)O2)[C@H]2[C@H]1[C@@H](O)CC[C@H]2O,1.07 (inactive),0.95,1.01
Clc1ccc(Br)cc1/C=C/C1CCCNC1 (stereo unspecified),0.95 (inactive),1.16,1.1
CN[C@H]1[C@@H](O[C@@H]2[C@@H](O[C@@H]3[C@@H](O)[C@H](O)[C@@H](N=C(N)N)[C@H](O)[C@H]3N=C(N)N)O[C@H](C)[C@@]2(O)CO)O[C@H](CO)[C@@H](O)[C@@H]1O,0.84 (inactive),1.23,1.03
CCCc1ccc(C(=O)O)nc1,0.84 (inactive),1.18,0.99

SMILES,red/green cell ratio (normalised),normalised cell number [1],normalised cell number [2]
COC(=O)[C@@H]1OC(=O)C2OC23[C@@]1(C)CCC1[C@@]2(C)CCC(=O)C(C)(C)C2C[C@@H](OC(C)=O)[C@]13C (stereo partly specified),1.04 (inactive),1.06,1.11
CC1(C)S[C@@H]2[C@H](NC(=O)C(N)c3ccc(O)cc3)C(=O)N2[C@H]1C(=O)O (stereo partly specified),0.84 (inactive),1.22,1.02
COc1c(N2CC[C@@H](CN)C2)c(F)cc2c(=O)c(C(=O)O)cn(Cc3ccc4ccccc4c3)c12,1.09 (inactive),0.86,0.93
COC(=O)c1ccc(C(CC(C)C)NC(C)=O)o1 (stereo unspecified),1 (inactive),1.11,1.12
CN(C(=O)Cc1ccccc1)C1C(O[C@@H]2OC(COS(=O)(=O)O)C(NC(=O)Cc3ccccc3)[C@H](OS(=O)(=O)O)[C@H]2OS(=O)(=O)O)OC2C[C@@H](NC(=O)Cc3ccccc3)[C@@H](OC3C(NC(=O)Cc4ccccc4)C[C@@H](NC(=O)Cc4ccccc4)[C@H](OS(=O)(=O)O)[C@H]3OS(=O)(=O)O)OC2C1OS(=O)(=O)O (stereo partly specified),0.95 (inactive),1.04,0.99
CCC(/C=C/[C@@H](C)[C@H]1CCC2C3CC=C4C[C@@H](O)CC[C@]4(C)C3CC[C@@]21C)C(C)C (stereo partly specified),1.07 (inactive),1.13,1.2
CC(C)CCCC(C)C1CCC2C3CC[C@H]4C[C@@H](O)CC[C@]4(C)C3CC[C@]12C (stereo partly specified),1.05 (inactive),1.04,1.1
CO[C@H]1OC(COCc2ccccc2)C(O)[C@@H]2OC(=O)N[C@H]12 (stereo partly specified),1.08 (inactive),0.88,0.95
CC(CCC(=O)O)[C@H]1CCC2C3CC[C@@H]4C[C@H](O)CC[C@]4(C)C3C[C@H](O)[C@@]21C (stereo partly specified),1.05 (inactive),0.86,0.91
CC(=C\C(=O)O)/C=C(\C)C[C@H](C)CCCC[C@H]1OC(=O)[C@@H]1CO,1 (inactive),0.95,0.95
O=C1C=CC2(Oc3cccc4cccc(c34)O2)[C@H]2[C@H]1[C@@H](O)C=C[C@H]2O,0.98 (inactive),1.06,1.04
CC(=O)OC1CCC2(C)C(=CC=C3C2CCC2(C)C3CCC2C(C)/C=C/C(C)C(C)C)C1(C)C (stereo unspecified),1.04 (inactive),0.92,0.96
C[C@H]1CC[C@@H](C(C)(C)O)CC2=C1CC[C@@H]2C,1.27 (inactive),0.71,0.91
C=C1C2=C(C(=O)N1OC)[C@H](O)[C@](C)(O)[C@H](CCCCC)O2,1.13 (inactive),1.01,1.15
COc1cc(CC(=O)O)c(C(C)=O)c(O)c1OC,0.89 (inactive),1.18,1.06
O=C(O)c1cn(C2CC2)c2cc(N3CCN(c4ncncn4)CC3)c(F)cc2c1=O,1.22 (inactive),0.88,1.08
CCC1OC(=O)[C@H](C)C(=O)[C@H](C)[C@@H](OC2O[C@H](C)C[C@H](N(C)C)[C@H]2O)[C@](C)(OC)C[C@@H](C)C(=O)[C@H](C)[C@H]2N(CCCCn3cnc(-c4cccnc4)c3)C(=O)O[C@@]12C (stereo partly specified),1.16 (inactive),1.06,1.23
CC(=O)C1=C(O)C=C2Oc3c(C(N)=O)c(O)cc(O)c3[C@@]2(C)C1=O,1.13 (inactive),0.92,1.04
CC(=O)OCC[C@H](C)CCC=C(C)C,1.13 (inactive),1,1.13

SMILES,red/green cell ratio (normalised),normalised cell number [1],normalised cell number [2]
COc1ccc2oc(-c3ccccc3OC)cc(=O)c2c1,0.85 (inactive),1.16,0.98
NC(CSSCC(N)C(=O)O)C(=O)O (stereo unspecified),0.92 (inactive),1.24,1.15
CC(CC(=O)N1CCOC1=O)N1C(=S)OC[C@@H]1Cc1ccccc1 (stereo partly specified),1.09 (inactive),0.88,0.95
COC(=O)[C@H](Cc1ccccc1)NC(=O)/C(=C1\OC(=O)C(c2ccccc2)=C1O)c1ccccc1,0.97 (inactive),0.92,0.9
COc1c(F)c(F)cc(C(=O)O)c1F,1.1 (inactive) and 1.01 (inactive),0.89 and 0.98,0.98 and 0.99
COc1cc(/C=C/C(=O)/C=C(O)/C=C/c2ccc(O)c(OC)c2)ccc1O,1.04 (inactive),1.02,1.06
C=C(C)n1cc(C(=O)O)c(=O)c2cc(F)c(N3CC[C@@H](CN)C3)c(OC)c21,1.13 (inactive),1.07,1.21
NC(=O)NCCCC(N)C(=O)O (stereo unspecified),1.05 (inactive),1.03,1.08
C[C@H](Cc1cc(O)cc(O)c1C(=O)O[C@H](C)CC(=O)O[C@H](C)Cc1cc(O)cc(O)c1C(=O)O[C@H](C)CC1Cc2cc(O)cc(O)c2C(=O)O1)OC(=O)C[C@@H](C)O (stereo partly specified),0.98 (inactive),0.85,0.83
O=C(NCC[C@H](O)C(=O)O)OCc1ccccc1,1.04 (inactive),1.09,1.14
COc1cccc(Oc2c(O)cc(C)cc2CC(=O)c2cc(C)cc(O)c2C(=O)c2c(O)cccc2O)c1C(=O)O,1.1 (inactive),1.09,1.21
COC(=O)CCC(C)[C@H]1CCC2C3C(C[C@H](O)[C@@]21C)[C@@]1(C)CC[C@@H](O)C[C@H]1C[C@H]3O (stereo partly specified),1.15 (inactive),0.89,1.02
O=C1C[C@@H](O)[C@]23Oc4ccc(O)c5c4[C@](Oc4cccc1c42)(O3)C1O[C@@H]1[C@H]5O (stereo partly specified),0.97 (inactive),1.1,1.07
O=c1c2cc(O)c(O)cc2oc2cc(O)c(C3O[C@H](CO)[C@H](O)[C@@H](O)[C@H]3O)c(O)c12 (stereo partly specified),0.86 (inactive),0.99,0.85
O=C(C/C=C/c1ccc(O)c(O)c1)O[C@H](Cc1ccc(O)c(O)c1)C(=O)O,1.06 (inactive),1,1.06
CC(CC(=O)N1C(=O)OC[C@@H]1Cc1ccccc1)N1C(=S)OC[C@H]1c1ccccc1 (stereo partly specified),0.87 (inactive),1.17,1.02
COC(=O)c1c(Cl)nc(Cl)c2ccccc12,1.07 (inactive),0.85,0.91
COc1c(F)c(F)cc(C(N)=O)c1F,1.04 (inactive),0.96,0.99
CO[C@H]1CC(O[C@@H]2/C(C)=C/C[C@@H]3C[C@@H](C[C@]4(C=C[C@H](C)[C@@H](C5CCCCC5)O4)O3)OC(=O)[C@@H]3C=C(C)[C@@H](O)C4OC/C(=C\C=C\[C@@H]2C)[C@]43O)O[C@@H](C)C1O[C@H]1C[C@H](OC)[C@@H](O)[C@H](C)O1 (stereo partly specified),1.04 (inactive),1.06,1.1

# — PubChem BioAssay
